In PubChem BioAssay (NCI):
This is part of a sample that, as a whole, favours compounds with a hit. Of some 83,000 tested, about 20% had one in any assay.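 How to read the values: 0–100, growth inhibition (40 = 60% inhibited); 0, no net growth; -100 to 0, cell death (-40 = 40% of starting cells died; -100 = all dead).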 Values without a mark were called inactive. Calls of active or inactive are those of the source. How the source made its calls: active means growth percent below 10; inactive means the rest.

Tested on: MDA-MB-468 breast
Assay: NCI-60 one-dose screen, 48 h (100 = growth as untreated, 0 = no growth, -100 = all killed)
Details: 10 µM unless noted

Compared with `OCC(O)C(O)C(O)C(/C=N/Nc1ccccc1)=N/Nc1ccccc1` (stereo not given), `NC(N)=N/N=C(/c1ccccc1)c1ccc(N)cc1` is higher in growth: 68% for the first, 119% for the second.

Compared with `CCCCCCCCCC(C)NC(=O)CCl` (stereo not given), `Cc1cc(C)cc(CCCCCCCCCCCCCCCCCC(=O)O)c1` is higher in growth: 95.4% for the first, 106% for the second.

Going from `O=C(O)c1ccc(Cl)cc1Nc1ccc(F)cc1` to `Nc1ccccc1NS(=O)(=O)c1ccc(Cl)cc1`, the growth rises from 27.9% to 99.1%.

Going from `NS(=O)(=O)c1ccc(Nc2nc(N/N=C/c3ccc(Cl)cc3)nc(Nc3ccccc3)n2)cc1` to `O=C1c2ccccc2NC(c2cn(-c3ccccc3)nc2-c2cccs2)N1Cc1ccccc1` (stereo not given), the growth rises from 66.6% to 95.4%.

Going from `COc1ccc(Cc2nnc(Nc3nc4ccccc4s3)s2)cc1` to `COc1ccc(C2CC(c3cccc(OC)c3)=NN2C(=O)c2cc(OC)c(OC)c(OC)c2)cc1` (stereo not given), the growth falls from 92.6% to 29.2%.

First: S=C(Cc1ccc(-c2ccccc2)cc1)N1CCOCC1
Second: O=C(NCc1ccccc1)c1ccc2c(c1)NC(=O)[C@@H]1CCCN21
The growth of the first is lower: 90.8% for the first, 103% for the second.

First: Cc1cc(N(CCCNc2ccnc3cc(Cl)ccc23)Cc2ccco2)nc(Cl)n1
Second: O=C(NCCNc1nccc(-c2c(-c3cccc(O)c3)nc3sccn23)n1)c1cc(N2CCOCC2)cc(C(F)(F)F)c1
The growth of the first is lower: 32.4% for the first, 94.8% for the second.

First: CCCCCCCCCC(=O)Oc1ccc(/C(=C(/C)Cc2cccc(OC)c2)c2ccc(OCCN(C)C)cc2)cc1
Second: CCc1c(C(=O)NCc2c(O)ccc3cccc(O)c23)[nH]c(C)c1C(C)=O
The growth of the first is higher: 103% for the first, 18.5% for the second.

First: COc1ccc(/C=C/C(=O)NCCO)cc1
Second: C#C[C@]1(O)CC[C@H]2[C@@H]3CC=C4c5sc(N(C)c6ccccc6)nc5CC[C@]4(C)[C@H]3CC[C@@]21C
The growth of the first is higher: 101% for the first, 76.2% for the second.

With `C/C=C/C1=CN2C(=O)c3cc(OC4OC(C)C(NC)C(C)(O)C4O)c(C)c(O)c3N=C[C@@H]2C1` (stereo not given in full) the growth was -57.5% (active).
With `O=C(/C=C/c1ccccc1)C(Br)C(Br)c1ccccc1` (stereo not given) the growth was -38.1% (active).
With `CCCc1n(Cc2ccc3ccccc3n2)cc[n+]1Cc1ccc2ccccc2n1` the growth was -39.9% (active).
For `C=C1C(=O)O[C@H]2[C@H]1CC/C(COC(=O)N1CCC[C@H]1C(=O)Nc1ccc(OC)c(C(N)=O)c1O)=C\CC[C@@]1(C)O[C@@H]21`, the growth was -4.47% (active).
In the case of `CCN=c1sc2c(n1NC(=O)c1cc3ccc1CCc1ccc(cc1)CC3)C(=O)c1ccccc1C2=O`, the growth was -33.7% (active).
`COc1ccc2nc(-c3ccc(Cl)cc3)cc(-c3nnc(SC/C(=N/O)c4ccccc4)o3)c2c1` was tested, and the growth was 9.96% (active).
With `COC(=O)Nc1nc2ccc(C(=O)c3cccc(I)c3)cc2[nH]1` the growth was 2.93% (active).
